BAZ2B inh = qHTS Assay for Inhibitors of BAZ2B | Bromodomain adjacent to zinc finger domain protein 2B (Homo sapiens), Q9UIF8 | AlphaScreen BAZ2B-H3K14Ac peptide displacement | Potency, µM (titrated, usually from 114 µM), most hits filed as inhibitors | 360,000 compounds, 4.4% hits; also: nearly all actives have a fitted effect of over 60% in size
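AlphaScreen displacement: compounds (up to 110uM) incubated 30 min at room temperature with a preformed 50 nM BAZ2B/50 nM biotinylated H3K14Ac peptide complex in PBS pH 7.4 with Tween-20. Donor and acceptor beads at 10 ug/mL final added, 20 min light-protected before reading.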
G9a block = qHTS Assay for Inhibitors of Histone Lysine Methyltransferase G9a; G9a H3K9 monomethylation, AlphaScreen, 2 h; 350,000 compounds, 8.8% hits; Potency, µM (doses to about 102 µM), hits mostly inhibitors; also: nearly all actives have a fitted effect of over 75% in size
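Step 1: enzyme (final 20 nM) with compound, 15 min RT. Step 2: substrate peptide 500 nM and SAM 20 uM, 2 h RT. Step 3: anti-H3K9me1 antibody and AlphaScreen beads, 10 min, then plate read.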
L3MBTL1 block = qHTS Assay for the Inhibitors of L3MBTL1; AlphaScreen L3MBTL1–H3K9me1 peptide binding; Potency, µM (doses to about 57.1 µM), hits mostly inhibitors; 230,000 compounds, 0.66% hits; AID 485360, 2010; also: nearly all actives have a fitted effect of over 60% in size
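AlphaScreen assay: L3MBTL1 (50 nM final) was preincubated 30 min at room temperature with biotinylated H3(1-15)K9me1 peptide (75 nM final), then 30 min with library compounds; streptavidin donor and nickel chelate acceptor beads (10 ug/mL final) added, 30 min dark.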
Sfp PPTase inh = qHTS Assay for Inhibitors of Bacillus subtilis Sfp phosphopantetheinyl transferase (PPTase); 310,000 compounds, 3.5% hits; Potency, µM, actives largely listed as inhibitors; Biochemical Sfp PPTase activity, qHTS; AID 1490, 2009; 4'-phosphopantetheinyl transferase ffp (Bacillus subtilis), Q9F4F7;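 also: the enzyme is Sfp with the accession as filed and its product quenches rhodamine fluorescence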
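With Hepes-Na pH 7.6 buffer containing 10 mM MgCl2, Sfp (15 nM) modified BHQ-2-YbbR (12.5 uM) using rhodamine-CoA (5 uM). Two reads 30 minutes apart at 525/598 nm yielded each well's rate.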
HP1b binding inh = HTS for Inhibitors of HP1-beta Chromodomain Interactions with Methylated Histone Tails; Chromobox protein homolog 1 (Homo sapiens), P83916; AlphaScreen HP1-beta / biotin-H3K9me3 peptide binding; Potency, µM (highest dose often 114 µM), most hits filed as inhibitors; 390,000 compounds, 0.56% hits; also: nearly all actives have a fitted effect of over 70% in size
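Compound inhibition of the preformed complex between 50 nM HP1-beta and 50 nM biotinylated H3K9me3 peptide was read by AlphaScreen. Buffer was PBS pH 7.4 with 0.01% Tween-20. Incubations ran 30 min at room temperature, with 10 ug/mL donor/acceptor beads.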
JMJD2A Tudor = qHTS Assay for Inhibitors of JMJD2A-Tudor Domain; 390,000 compounds, 4.4% hits; Potency, µM (highest dose often 114 µM), hits mostly inhibitors; Lysine-specific demethylase 4A (Homo sapiens), O75164; AlphaScreen JMJD2A-Tudor / H3K4me3 peptide binding; also: nearly all actives have a fitted effect of over 50% in size
Numbers stand for hits; - = inactive; ? = inconclusive; . = not tested or not shown; [ ] = another dose, or the depositor's remark. Only some compounds are listed: those with a hit (about 12% of all), similar ones and a draw of the others. Calls follow the shape of the dose curve; as a rule, active = well fitted curve in the direction sought with a large enough effect; inconclusive = small, poorly fitted or top-dose-only effect, or another doubt; inactive = no such curve, though single readings can be large; an effect the other way counts as inactive or inconclusive.

SMILES	BAZ2B inh	G9a block	L3MBTL1 block	Sfp PPTase inh	HP1b binding inh	JMJD2A Tudor
CC(=O)Nc1ccc2nc(CN3CCN(Cc4ccc(F)cc4)C(CCO)C3)ccc2c1 (centres undefined)	-	.	-	79µM	-	-
COc1ccc(C2=NN3C(C2)c2ccccc2OC32C(=O)N(C)c3ccccc32)cc1 (centres undefined)	-	25.1µM	-	?	-	-
COc1cc2c(cc1OC)[C@@H]1CC(=O)[C@@H](CC(C)C)CN1CC2	.	.	.	-	.	.
CCCCNC(=S)N=Nc1c(O)n(Cc2ccccc2)c2ccccc12	?	32µM	-	?	?	?
CCOC(=O)Cc1ccc(NC(=O)N(C(C)C)C2CCN(C(C)=O)CC2)cc1	-	-	.	.	-	-
Cc1ccc(S(=O)(=O)Nc2nc3n(n2)C(c2ccc(F)cc2)C=C(c2ccccc2)N3)cc1 (centres undefined)	-	?	.	.	-	-
Cc1nc2ccccn2c1-c1csc(Nc2cccc(O)c2)n1	-	.	-	-	-	-
c1ccc(NC(c2ccccc2)c2ccncc2)cc1 (centres undefined)	-	31.6µM	-	-	-	-
COC(=O)c1sc(NC(=S)NC(=O)c2ccccc2)nc1C	-	-	-	-	-	-
CCN(CCCNC(=O)C1CCC(=O)N1Cc1ccccc1Cl)c1cccc(C)c1 (centres undefined)	?	45µM	.	-	-	-
Cc1cccc2c(=O)cc(CSc3ccccc3NC(=O)c3cccc(Cl)c3)[nH]c12	-	-	.	.	-	-
Cc1cc(C)n(Cc2ccc(C(=O)Nc3ccc(Br)cc3C)o2)n1	-	-	-	-	-	-
FC(F)(F)c1ccccc1-n1c(-c2cnccn2)n[nH]c1=S	-	?	-	?	-	-
Cc1cc2oc(=O)cc(CN3CCCc4ccccc43)c2cc1C	-	8.91µM	-	-	-	-
CCC(=O)Nc1nnc(-c2ccc(OC)cc2)o1	?	-	.	-	-	-
CN(CCCNC(=O)C1CCC(=O)N1Cc1ccc(F)cc1)c1ccccc1 (centres undefined)	-	79µM	-	-	-	-
CCOC(=O)c1c(NC(=O)CSc2nnc(-c3cccnc3)o2)sc(C(C)=O)c1C	?	-	-	-	?	18µM
Cc1cc(C)nc(NS(=O)(=O)c2ccc(NC(=O)c3ccccc3O)cc2)n1	-	-	.	.	-	-
COc1ccc(Nc2nc(CN3CCOCC3)nc3sc4c(c23)CCC(C)C4)cc1OC (centres undefined)	-	-	-	-	.	.
COc1ccc(OC(=O)C2CC(=O)N(c3ccc(C)cc3)C2)cc1 (centres undefined)	-	?	-	-	-	-
Cc1ccc(-c2[nH][nH]c(=O)c(=O)c2N=Nc2ccccc2)cc1	-	45µM	.	-	?	-[11.4 µM]
COc1ccc(C(=O)O)cc1NC(=S)NC(=O)/C=C/c1ccc(C(C)C)cc1	50µM	?	.	-	-	79µM
C=CCc1c(C)nc2nc(SCC(=O)Nc3ccccc3CC)nn2c1C	-	-	.	.	-	-
CCC(=O)N1CCc2cc(S(=O)(=O)NC(CC(C)C)C(=O)NCc3ccc(F)cc3)ccc21 (centres undefined)	.	-	.	.	-	-
NC(c1ccccc1)c1ccncc1 (centres undefined)	?	44.7µM	-	-	-	-
SMILES	BAZ2B inh	G9a block	L3MBTL1 block	Sfp PPTase inh	HP1b binding inh	JMJD2A Tudor
O=C(/C=C/c1ccccn1)c1cc(Cl)cc(Cl)c1O	-	50µM	-	-	-	-[11.4 µM]
COc1ccc(CCNC(=O)c2ccc(Cn3c(=O)c4cccn4c4cccnc43)cc2)cc1OC	?	?	.	.	-	-
CCOc1ccccc1NC(=O)C(NCC1CCCCC1)c1ccccc1 (centres undefined)	-	-	-	-	-	-
CCc1ccccc1NC(=O)c1cc2nc(-c3ccc(OC)c(OC)c3)cc(C(F)(F)F)n2n1	-	-	.	.	-	-
C#CCOCCOCCOCCNc1nc(N2CCN(C(=O)CCCCCCCCCCNC(=O)Cn3cc(C[C@@H](C)O)nn3)CC2)nc(N2CCN(C(=O)CCCCCCCCCCNC(=O)[C@@H]([C@H](C)CC)n3cc(CCCCCN)nn3)CC2)n1	?	-[2.33 µM]	-	.	?	56.2µM
COC(=O)c1ccc(CSc2nc(C(F)(F)F)c3c(c2C#N)CCC3)o1	-	-[0.0925 µM]	-	56µM	-	-
Cc1ccc(C(=O)C2=C(O)C(=O)N(c3ncccn3)C2c2ccccc2F)o1 (centres undefined)	-	?	.	?	-	-
Cc1ccc2occ(-c3cc(-c4ccc(F)cc4)nc4c3COc3ccc(F)cc3-4)c(=O)c2c1	-	-	.	.	-	-
S=c1nc(C2CCCCC2)n(-c2ccccc2)[nH]1	-	3.5µM	.	-	-	16µM
Cc1ccccc1-c1cc2nccc(-c3cc(Cl)ccc3O)n2n1	-	?	.	.	-	-
O=C(Nc1cccc(Br)c1)c1ccn[nH]1	-	-	-	-	-	-
CN(C)c1ccc(C(CNC(=O)COc2ccc(Cl)cc2)N2CCCC2)cc1 (centres undefined)	35.5µM	50.1µM	.	-	-	-
COc1ccccc1NC(=O)N(Cc1ccco1)Cc1cc2ccc(C)c(C)c2[nH]c1=O	.	?	-	-	-	?
COC(=O)C1=C(C(=O)OC)[C@@H]2Nc3ccccc3[C@@]23C[C@@H](C(=O)OC)N(S(=O)(=O)c2ccc4c(c2)OCCN4C)C3=N1	.	.	.	-	.	.
CC1=C(C(=O)OCC2CCCO2)C(c2ccc(C)o2)C2=C(CC(c3ccc(N(C)C)cc3)CC2=O)N1 (centres undefined)	39.8µM	11.2µM	-	-	.	.
O=[N+]([O-])c1ccc(C2=Nc3cc(Cl)ccc3OC2)cc1	?	?	-[11.4 µM]	-	-	?
CCN(CC)[C@@H](C)CN1c2ccccc2Sc2ccccc21	.	8.9µM	.	-	.	.
COc1ccccc1NC(=O)CSc1n[nH]c(-c2ccccn2)n1	4.5µM	-	.	-	-	3.5µM
O=c1/c(=C\c2ccc(O)cc2)sc2n1C(c1ccccc1)C(c1ccccc1)=NN=2 (centres undefined)	-	44.7µM	?	50.1µM	-	-
CCCNC(=O)C(Cc1ccc(C(F)(F)F)cc1)NC(=O)c1ccc(C#N)cc1 (centres undefined)	-	-[2.33 µM]	-	.	-	-
O=C(N/N=C/c1ccccc1O)c1cc[n+]([O-])cc1	20µM	-	.	-	-	35.5µM
COC(=O)c1ccc(NC(=O)CCc2c(C)nc3c(c2C)c(=O)n(C)c(=O)n3C)cc1	-	-	.	.	-	-
O=[N+]([O-])c1ccc(Cl)c(S(=O)(=O)Nc2ccc(-c3ccc(N4CCOCC4)nn3)cc2)c1	-	?	-	.	-	-
COc1ccc(OC)c(NC(=O)COc2ccc(S(=O)(=O)N3CCCC3)cc2)c1	-	40µM	.	-	-	-
Cc1nc2ccccn2c(=O)c1NC(=O)c1ccc(C(F)(F)F)cc1	-	-	.	.	-	-
CCCCN1/C(=C/c2cccc[n+]2C)Sc2cc(NC(C)=O)ccc21	-	45µM	.	-	-	28µM
CC(C)c1ccc(CNc2nc(-c3ccco3)nn2S(=O)(=O)c2ccc(F)cc2)cc1	-	-	.	.	-	-
COc1ccc(S(=O)(=O)Oc2ccc3ccccc3c2)cc1	-	-	-	-	-	-

High-throughput results from PubChem.
